# Assay results reported in PubChem BioAssay AID1159580 (chemical genetic matrix, 2015).
# Hit rate of the full screen: of about 5,500 compounds, about 2,000 (36%) were called active. Not shown: some 18% with an inconclusive outcome. The list shows a part of the results. A number with no mark means an inactive call. No stated cut-off is given here; in the data, active means normalized growth mostly below about 0.91 (no sharp cut-off); inconclusive means no clear call, values can overlap the other calls; inactive means mostly above about 0.92.
# Assay: chemical genetic growth profiling, strain panel (AID 1159580);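 further: tested at 20 µM; growth read once vehicle control cultures reached saturation at 30 °C; 1 = growth at the plate median or of vehicle wells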
# Details: S. cerevisiae deletion strains, growth OD
structure (smiles),measurement,setting,value
O=c1c(O)c(-c2ccccc2)oc2cccc(O)c12,normalized growth,"locus YAL021C, strain ccr4, stronger effect = lower value",0.725 (active)
same,normalized growth,"locus YAL026C, strain drs2, stronger effect = lower value",0.55 (active)
same,normalized growth,"locus YAL030W, strain snc1, stronger effect = lower value",0.881 (active)
same,normalized growth,"locus YBL061C, strain skt5, stronger effect = lower value",0.802 (active)
same,normalized growth,"locus YBR009C, strain hhf1, stronger effect = lower value",0.856 (active)
same,normalized growth,"locus YBR023C, strain chs3, stronger effect = lower value",0.666 (active)
same,normalized growth,"locus YBR171W, strain sec66, stronger effect = lower value",0.838 (active)
same,normalized growth,"locus YBR231C, strain swc5, stronger effect = lower value",0.733 (active)
same,normalized growth,"locus YBR279W, strain paf1, stronger effect = lower value",0.867 (active)
same,normalized growth,"locus YCL011C, strain gbp2, stronger effect = lower value",0.847 (active)
same,normalized growth,"locus YCL016C, strain dcc1, stronger effect = lower value",0.851 (active)
same,normalized growth,"locus YCL061C, strain MRC1, stronger effect = lower value",0.821 (active)
same,normalized growth,"locus YCL069W, strain vba3, stronger effect = lower value",0.816 (active)
same,normalized growth,"locus YCR088W, strain abp1, stronger effect = lower value",0.899 (active)
same,normalized growth,"locus YDL005C, strain med2, stronger effect = lower value",0.997
same,normalized growth,"locus YDL040C, strain nat1, stronger effect = lower value",0.953
same,normalized growth,"locus YDR001C, strain nth1, stronger effect = lower value",0.891 (active)
same,normalized growth,"locus YDR069C, strain doa4, stronger effect = lower value",0.788 (active)
same,normalized growth,"locus YDR137W, strain rgp1, stronger effect = lower value",0.372 (active)
same,normalized growth,"locus YDR159W, strain sac3, stronger effect = lower value",0.89
same,normalized growth,"locus YDR195W, strain ref2",1.02
same,normalized growth,"locus YDR297W, strain sur2, stronger effect = lower value",0.919 (active)
same,normalized growth,"locus YDR334W, strain swr1, stronger effect = lower value",0.759 (active)
same,normalized growth,"locus YDR335W, strain msn5, stronger effect = lower value",0.852 (active)
same,normalized growth,"locus YDR392W, strain spt3, stronger effect = lower value",0.282 (active)
same,normalized growth,"locus YEL003W, strain gim4, stronger effect = lower value",0.875 (active)
same,normalized growth,"locus YEL037C, strain rad23, stronger effect = lower value",0.893 (active)
same,normalized growth,"locus YEL061C, strain CIN8 (second series), stronger effect = lower value",0.905 (active)
same,normalized growth,"locus YER015W, strain faa2, stronger effect = lower value",0.852 (active)
same,normalized growth,"locus YER016W, strain bim1, stronger effect = lower value",0.914 (active)
same,normalized growth,"locus YER111C, strain swi4, stronger effect = lower value",0.878 (active)
same,normalized growth,"locus YER155C, strain BEM2 (second series), stronger effect = lower value",0.751 (active)
same,normalized growth,"locus YFR010W, strain ubp6, stronger effect = lower value",0.726 (active)
same,normalized growth,"locus YGL167C, strain pmr1, stronger effect = lower value",0.886 (active)
same,normalized growth,"locus YGL173C, strain kem1, stronger effect = lower value",0.599 (active)
same,normalized growth,"locus YGL227W, strain vid30, stronger effect = lower value",0.929
same,normalized growth,"locus YGL240W, strain doc1, stronger effect = lower value",0.739 (active)
same,normalized growth,"locus YGL253W, strain hxk2, stronger effect = lower value",0.621 (active)
same,normalized growth,"locus YHR013C, strain ard1, stronger effect = lower value",0.943
same,normalized growth,"locus YHR027C, strain rpn1, stronger effect = lower value",0.751 (active)
same,normalized growth,"locus YHR030C, strain SLT2, stronger effect = lower value",0.72 (active)
same,normalized growth,"locus YHR079C, strain IRE1, stronger effect = lower value",0.839 (active)
same,normalized growth,"locus YHR142W, strain chs7, stronger effect = lower value",0.539 (active)
same,normalized growth,"locus YJL092W, strain hpr5, stronger effect = lower value",0.863 (active)
same,normalized growth,"locus YJL095W, strain BCK1 (second series), stronger effect = lower value",0.368 (active)
same,normalized growth,"locus YJL095W, strain BCK1, stronger effect = lower value",0.733 (active)
same,normalized growth,"locus YJL115W, strain asf1, stronger effect = lower value",0.906
same,normalized growth,"locus YJL129C, strain trk1, stronger effect = lower value",0.673 (active)
same,normalized growth,"locus YJL154C, strain vps35, stronger effect = lower value",0.917 (active)
same,normalized growth,"locus YJL164C, strain tpk1, stronger effect = lower value",0.826 (active)
same,normalized growth,"locus YJL166W, strain qcr8, stronger effect = lower value",0.836 (active)
same,normalized growth,"locus YJL187C, strain SWE1, stronger effect = lower value",0.84 (active)
same,normalized growth,"locus YJR066W, strain TOR1, stronger effect = lower value",0.741 (active)
same,normalized growth,"locus YKL160W, strain elf1, stronger effect = lower value",0.881 (active)
same,normalized growth,"locus YKR026C, strain gcn3, stronger effect = lower value",0.917 (active)
same,normalized growth,"locus YKR091W, strain srl3, stronger effect = lower value",0.934
same,normalized growth,"locus YLL001W, strain dnm1, stronger effect = lower value",0.826 (active)
same,normalized growth,"locus YLL026W, stronger effect = lower value",0.829 (active)
same,normalized growth,"locus YLL041C, strain sdh2, stronger effect = lower value",0.923 (active)
same,normalized growth,"locus YLR027C, strain aat2, stronger effect = lower value",0.842 (active)
same,normalized growth,"locus YLR113W, strain HOG1, stronger effect = lower value",0.935
same,normalized growth,"locus YLR221C, strain rsa3, stronger effect = lower value",0.815 (active)
same,normalized growth,"locus YLR258W, strain gsy2, stronger effect = lower value",0.84 (active)
same,normalized growth,"locus YLR262C, strain YPT6 (second series), stronger effect = lower value",0.304 (active)
same,normalized growth,"locus YLR320W, strain mms22, stronger effect = lower value",0.661 (active)
same,normalized growth,"locus YLR342W, strain FKS1, stronger effect = lower value",0.827 (active)
same,normalized growth,"locus YLR357W, strain rsc2, stronger effect = lower value",0.821 (active)
same,normalized growth,"locus YLR370C, strain arc18, stronger effect = lower value",0.789 (active)
same,normalized growth,"locus YLR384C, strain iki3, stronger effect = lower value",0.922
same,normalized growth,"locus YML120C, strain ndi1, stronger effect = lower value",0.828 (active)
same,normalized growth,"locus YMR058W, strain fet3, stronger effect = lower value",0.206 (active)
same,normalized growth,"locus YMR125W, strain sto1, stronger effect = lower value",0.991
same,normalized growth,"locus YMR129W, stronger effect = lower value",0.916 (active)
same,normalized growth,"locus YMR205C, strain PFK2, stronger effect = lower value",0.715 (active)
same,normalized growth,"locus YMR231W, strain pep5, stronger effect = lower value",0.304 (active)
same,normalized growth,"locus YNL071W, strain lat1, stronger effect = lower value",0.568 (active)
same,normalized growth,"locus YNL183C, strain NPR1, stronger effect = lower value",0.793 (active)
same,normalized growth,"locus YNL209W, strain ssb2, stronger effect = lower value",0.725 (active)
same,normalized growth,"locus YNL248C, strain rpa49, stronger effect = lower value",0.795 (active)
same,normalized growth,"locus YNL322C, strain KRE1 (second series), stronger effect = lower value",0.926
same,normalized growth,"locus YNR049C, strain mso1, stronger effect = lower value",0.89 (active)
same,normalized growth,"locus YOR001W, strain rrp6, stronger effect = lower value",0.818 (active)
same,normalized growth,"locus YOR070C, strain gyp1, stronger effect = lower value",0.835 (active)
same,normalized growth,"locus YOR080W, strain dia2, stronger effect = lower value",0.925
same,normalized growth,"locus YOR083W, strain WHI5, stronger effect = lower value",0.826 (active)
same,normalized growth,"locus YOR106W, strain vam3, stronger effect = lower value",0.546 (active)
same,normalized growth,"locus YOR231W, strain MKK1, stronger effect = lower value",0.822 (active)
same,normalized growth,"locus YOR265W, strain rbl2, stronger effect = lower value",0.88 (active)
same,normalized growth,"locus YOR270C, strain vph1, stronger effect = lower value",0.445 (active)
same,normalized growth,"locus YOR290C, strain snf2, stronger effect = lower value",0.795 (active)
same,normalized growth,"locus YPL051W, strain arl3, stronger effect = lower value",0.696 (active)
same,normalized growth,"locus YPL078C, strain atp4, stronger effect = lower value",0.779 (active)
same,normalized growth,"locus YPL106C, strain sse1, stronger effect = lower value",0.896
same,normalized growth,"locus YPL240C, strain hsp82, stronger effect = lower value",0.936
same,normalized growth,"locus YPL256C, strain CLN2, stronger effect = lower value",0.87
